# Experimental data taken from the supplement of paper PMC7724964.
# T1: EEF1A1 244-333 GTP_EFTU_D2 (domain begin residue: 244, domain end residue: 333), P68104
# T1 chain: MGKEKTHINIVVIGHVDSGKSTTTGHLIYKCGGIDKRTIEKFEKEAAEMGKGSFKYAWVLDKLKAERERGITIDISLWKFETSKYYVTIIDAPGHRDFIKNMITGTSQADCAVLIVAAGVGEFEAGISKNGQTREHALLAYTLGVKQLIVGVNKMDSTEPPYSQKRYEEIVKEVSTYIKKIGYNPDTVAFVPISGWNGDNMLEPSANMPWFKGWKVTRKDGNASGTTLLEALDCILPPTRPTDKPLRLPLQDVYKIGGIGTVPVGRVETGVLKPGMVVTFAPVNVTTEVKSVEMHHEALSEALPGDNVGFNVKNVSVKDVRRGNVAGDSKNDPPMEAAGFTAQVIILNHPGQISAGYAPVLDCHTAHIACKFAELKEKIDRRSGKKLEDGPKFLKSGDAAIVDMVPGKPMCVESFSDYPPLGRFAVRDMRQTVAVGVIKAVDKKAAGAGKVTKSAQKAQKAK
# T2: DYNLL2 1-89 Dynein_light (domain begin residue: 1, domain end residue: 89), Q96FJ2
# T2 chain: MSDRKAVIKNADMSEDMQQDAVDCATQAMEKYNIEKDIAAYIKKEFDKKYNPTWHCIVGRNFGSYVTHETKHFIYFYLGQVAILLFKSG
# T3: EEF1A2 240-332 GTP_EFTU_D2 (domain begin residue: 240, domain end residue: 332), Q05639
# T3 chain: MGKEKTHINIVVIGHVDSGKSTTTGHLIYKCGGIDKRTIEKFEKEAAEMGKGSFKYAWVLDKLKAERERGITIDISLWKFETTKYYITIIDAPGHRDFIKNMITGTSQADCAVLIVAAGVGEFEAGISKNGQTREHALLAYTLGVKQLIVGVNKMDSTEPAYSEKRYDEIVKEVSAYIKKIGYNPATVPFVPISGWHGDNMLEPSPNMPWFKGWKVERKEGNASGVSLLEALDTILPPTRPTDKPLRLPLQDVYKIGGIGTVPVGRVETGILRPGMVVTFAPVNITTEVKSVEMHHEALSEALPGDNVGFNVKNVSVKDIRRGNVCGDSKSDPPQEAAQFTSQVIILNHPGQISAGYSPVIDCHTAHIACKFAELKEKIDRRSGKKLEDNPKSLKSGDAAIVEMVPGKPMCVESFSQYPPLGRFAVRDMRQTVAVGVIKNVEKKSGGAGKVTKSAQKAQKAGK
# Molecular target: T1, EEF1A1 244-333 GTP_EFTU_D2 (domain …
# Assay: phage ELISA signal ratio (GST-PRM binding over GST background); higher = stronger binding of peptide-phage to the PRM
# Method in brief: (§1)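 Human peptide recognition domains were expressed in 96-well plates as fusions to the C-terminus of glutathione S-transferase (GST) and selected against an M13 phage library displaying randomized hexadecapeptides, cysteine-free and glycine-flanked, on the gene-8 major coat protein. Five selection rounds were run, and approximately 48 individual clones from rounds 4 and 5 were tested by phage ELISA. Each value is the ELISA signal on the GST-domain fusion divided by the signal on GST alone. Positive clones were sequenced.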
row,Binder,phage ELISA signal ratio
1,ATPPQLTAHPNFMMWF,8.96

# Molecular target: DYNLL1 1-89 Dynein_light (domain begin residue: 1, domain end residue: 89), P63167
# Sequence (P63167 whole entry): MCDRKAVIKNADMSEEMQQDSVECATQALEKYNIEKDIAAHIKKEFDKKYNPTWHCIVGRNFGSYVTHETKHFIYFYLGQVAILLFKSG
# Assay: as above
# Method in brief: as §1
row,Binder,phage ELISA signal ratio
1,TQTDAWEMTMLAQQAV,25.2
2,TQTDLMGDHWPQHKMT,24.5
3,TQTEPAWGETGEMTAI,26
4,SQTDPTYWFPWEDKWN,28.8
5,TQTEYWVIDMPDWMTI,21.2
6,GTQTDDTMVYFPREQR,22.8
7,TQTEEYMQMLWPYQDV,21.3
8,VDMGTQTEASLLRYSV,33.5
9,MATQTDWNWGFLQEME,29.1
10,TQTEFPWEDARLPKQE,28.7
11,SQTDWYDELFSQLVVT,27.9
12,SPTEWVWNWGENAQML,24.1
13,TQTDESMWLWHWPEDH,29.4
14,EMWTQTTSYDFLQMQG,20.7
15,VTVGTQWDGFHVDAPI,19.6
16,SQTEPMPLWSRDAEVT,23.1
17,LREMGTQTGEMITDYV,25.8
18,TQTGESEMYFWNHMPK,22.7
19,TQTLAWDWYYEFPEMI,24.5
20,TQTEWLWNWGESAHML,29.8
21,ISVGTQTDWTEPPQMG,29.1
22,TQTDMNFWHSPWVELV,24.8
23,TQTPYDWLYPAATYLT,28
24,SQTPDEWDWQPGAWIT,19.7
25,MSLGTQTDWQEPMWWL,26.8
26,VQTDWMDWWMPDPFNA,23.6
27,TQTEDWPQRESQPNWM,25.2
28,KDFGTQVDFDILHEEE,27.5

# Molecular target: T2, DYNLL2 1-89 Dynein_light (domain begin …
# Assay: as above
# Method in brief: as §1
row,Binder,phage ELISA signal ratio
1,SSTTGDDVLNSLTEMP,34.4
2,VDQASQTWVWWAGQAY,35.9
3,TQTMSWTGEKPQQWEM,27
4,WTQTMNNITPWIEGIA,26.2
5,ETQTPEWMGWLMESAI,34.3
6,QQTDDWHVAETGIWLA,13.9
7,AMVQTEDDWEMMWEQL,17.6
8,GQTEFVYKQMPVSGAR,33
9,TQTEPYKHQDQAHTRG,26.1
10,TEMYEWMADATTNTMW,28
11,TQTLILDMDNMKFMTT,36.6
12,TQVWPDDWWALGNYYE,32
13,DIFPTYQHFMQQYSSE,30.3
14,TQTDVISWQEFIFMRP,36.2
15,STQTDSNWKMMPDGTV,34.5
16,TQFGETWVNWIPLTIT,25.9
17,TMTDATLFEVPSYWIT,31.9
18,TMTPWDWPIYQGESEH,25.7
19,MEMGTQTYKWQEWAFV,31.3
20,TQTGFGQAHMETPHSL,35.8
21,GTQTDEIFYLREYKSM,19.2
22,VQTIGTWEWDHVPVEV,41
23,VQTEAWWPLQTPAWMV,19.7

# Molecular target: EGFR 334-495 Recep_L_domain (domain begin residue: 334, domain end residue: 495), P00533
# Assay: as above
# Method in brief: as §1
row,Binder,phage ELISA signal ratio
1,EFFIPKEFYWDRVQDV,26.6
2,QWDFSQMTWWPIEEWK,13.3

# Molecular target: T3, EEF1A2 240-332 GTP_EFTU_D2 (domain …
# Assay: as above
# Method in brief: as §1
row,Binder,phage ELISA signal ratio
1,PWGPYQSFSELDIKHE,17.3
2,SDHTHWQLIQWDGWML,11.6
3,HWWQDNQGYVWFQVEQ,5.34
